Screening data: PubChem, National Center for Advancing Translational Sciences (NCATS)
HCMV inh: inhibitors of human cytomegalovirus | actives 4.5% (n = 410,000) | activity change, negative = inhibition, % at 57.5 µM | AID 1259415 | HFF cells, HCMV-luciferase reporter, 72 h; hits give low values; in the data active = activity change below about -60%; inconclusive = no clear call, values can overlap the other calls; inactive = above about -39%; note: % is set by controls: 0 for no effect and ±100 for the full control effect
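Luciferase read-out from HCMV-luciferase-infected HFFs (MOI 1 PFU/cell) 72 h post infection at 37C; compounds added after 16 h cell attachment; activity normalized between buffer-only basal and Salinomycin (10uM) inhibitor controls.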
HCV inh: inhibitors of hepatitis C virus infection | Huh7.5.1 HCVcc-Cre infection, luciferase reporter, 44 h | Potency, µM (titrated, usually from 41.8 µM), without a hit: at the highest dose activity change, negative = inhibition, most hits filed as inhibitors | actives 3.4% (n = 340,000); note: potency is the fitted concentration of half-maximal effect; % is set by controls: 0 for no effect and ±100 for the full control effect
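Reporter virus HCVcc-Cre (~0.5 moi) infects cells exposed to compound; seeding density 1,000 cells/well with 4 h settling beforehand. Luminescence, 15 sec read, taken 44 h post-infection following a 15 min RT substrate incubation.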
Shiga toxin inh: Shiga toxin inhibition. Vero cells, Shiga toxin protein synthesis inhibition reporter. inhibition, % at 38.7 µM. actives 9.2% (n = 290,000). AID 2315; in the data active = inhibition mostly above about 28%, no sharp cut-off; inactive = mostly below about 43%; note: 0% is about no effect
CHX counter: affects cycloheximide protein synthesis inhibition readout, counter-screen. cell reporter, cycloheximide protein synthesis inhibition counterscreen. max response, %. actives 12% (n = 300,000). AID 2314; in the data active = max response mostly above about 13%, no sharp cut-off; inactive = mostly below about 14%; note: read at 38.3 µM for the half of the compounds with a filed dose; 0% is about no effect
Pf growth 96h: inhibits malaria parasite growth, 96 h. Potency, µM (highest dose often 28.7 µM), without a hit: top-dose activity change, negative = inhibition, usual class: inhibitors. P. falciparum luciferase reporter growth, 96 h. actives 6.9% (n = 320,000). AID 504834; note: potency is the fitted concentration of half-maximal effect; % is set by controls: 0 for no effect and ±100 for the full control effect
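Cell-based qHTS: luciferase-tagged P. falciparum in erythrocytes (2% hematocrit, 0.05% parasitemia final) incubated with compounds for 96 hours, 37 C, 5% CO2; luciferase detection reagent then added and luminescence measured.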
Pf growth 48h: P. falciparum growth inhibition at 48 hours (one generation). Potency, µM (series often up to 28.7 µM), for the others: top-dose activity change, negative = inhibition, hits mostly inhibitors. actives 5.9% (n = 310,000). P. falciparum luciferase growth in erythrocytes, 48 h; note: potency is the fitted concentration of half-maximal effect; % is set by controls: 0 for no effect and ±100 for the full control effect
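Cell-based growth assay: transgenic P. falciparum expressing firefly luciferase, cultured in red cells within RPMI 1640 containing 0.5% w/v Albumax, 24 mM bicarbonate and gentamycin. A drop in luciferase activity indicates inhibition.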
Numbers without * were called inactive; i = inactive; ? = inconclusive; / = no result given. A selection: hits, their analogues and other compounds. The true share with any hit is near 21%. Unless noted, calls come from the whole dose curve; as a rule, active = well fitted inhibition curve with a large enough effect; inconclusive = small, poorly fitted or top-dose-only effect, or another doubt; inactive = no such curve, though single readings can be large or run the other way.

SMILES	HCMV inh	HCV inh	Shiga toxin inh	CHX counter	Pf growth 96h	Pf growth 48h
COc1ccc(N2CCCC2)c(NC(=O)COc2ccccc2)c1	-39	?	-11	-3	52%	-18%
COc1ccc(-c2nnc(SCC(=O)NCc3ccccc3)nc2-c2ccc(OC)c(OC)c2)cc1OC	-78*	/	/	/	/	/
Nn1c(Nc2ccccc2)nc2ccccc2c1=O	2	-18%	43	1	13%	/
CCS(=O)(=O)c1nc(S(=O)(=O)c2ccc(C)cc2)c(N2CCN(C)CC2)s1	-34	-10%	1	1	?	-9%
COC(=O)c1sccc1NC(=O)Nc1ccccc1F	9	17%	11	-3	9.3µM*	60%
COc1nc(OC)nc(N2CCC(NC(=O)C(Cc3ccc(C(C)C)cc3)NC(C)=O)CC2)n1 (stereo unspecified)	59	8%	-2	-6	11%	10µM*
COC(=O)c1cc2c(c3c4cc(C)ccc4n(S(=O)(=O)c4cccc(C)c4)c13)C(=O)N(C)C2	-25	/	/	/	/	/
Cc1ccc(CNC(=O)c2cc3c(=O)n4ccccc4nc3n(Cc3ccco3)c2=N)cc1	-26	?	-14	-3	/	?
COC(=O)c1ccc(CSc2nnc(-c3c[nH]c4ccccc34)n2C)o1	-13	12%	-9	6	?	/
O=S(=O)(c1ccccc1)N1CC1c1ccccc1 (stereo unspecified)	69	1%	38*	47*	11%	17%
Cc1ccc(NC(=O)CN2C(=O)S/C(=C\c3cc(Cl)c(OCC(=O)O)c(Cl)c3)C2=O)cc1	-18	11%	/	-3	-3%	40%
COc1cccc(NC(=S)NC(=O)/C=C/c2ccc(F)cc2)c1	70	-14%	/	8	-27%	4%
CCSc1nnc(NC(=O)c2cccc3ccccc23)s1	84	3%	-4	-1	0%	26%
C/C(=N\NC(=S)NC1CCCCC1)c1ccc(O)cc1	-36	?	23	8	?	-59%
CN(C(=O)c1ccc(N2CCCCC2)c([N+](=O)[O-])c1)C1(C)CCS(=O)(=O)C1 (stereo unspecified)	-6	10%	12	-1	-5%	15%
COCCN(C(=O)CSc1nc2ccccc2c(=O)n1CCOC)c1c(N)n(Cc2ccccc2)c(=O)[nH]c1=O	-32	12%	-3	-1	-22%	?
Cc1nn(C)c(C)c1CNC(=O)Nc1cccc(Cl)c1C	9	-17%	49	32*	69%	50%
Cc1cccc(N2CCN(C(=O)c3cnn(-c4cccc(Cl)c4C)c3C3CCNCC3)CC2)c1C	-99*	/	/	/	/	/
C=CCN1CCCC1CNC(=O)c1cc(S(N)(=O)=O)cc(OC)c1OC (stereo unspecified)	/	/	/	/	-7%	5%
Cc1c(C(=O)O)oc2ccc3c(c12)C(O)CC(C)(C)O3 (stereo unspecified)	-4	16%	-6	-3	4.7µM*	-9%
COc1ccc(Cl)cc1NC(=O)COC(=O)C1CC(=O)N(Cc2ccccc2)C1 (stereo unspecified)	0	?	/	/	/	/
N#CCCN(C(=O)COC(=O)c1cccc(S(=O)(=O)N2CCCC2)c1)c1ccc(F)cc1	-75*	/	-4	3	?	?
COc1ccc(OC)c(-c2nc(CN3CCN(C(=O)c4ccco4)CC3)c(C)o2)c1	39	-17%	-8	-2	?	?
O=C(/C=C/c1ccco1)Oc1cccc2cccnc12	-72*	?	11	12	5.9µM*	5.2µM*
O=C(Nc1cccc(C(=O)Nc2ccc(Cl)cn2)c1)c1ccccc1	5	13µM*	58	10	?	20%
SMILES	HCMV inh	HCV inh	Shiga toxin inh	CHX counter	Pf growth 96h	Pf growth 48h
Cc1ccc(C2=NN(CC(=O)NCCCN(CC(C)C)CC(C)C)C(=O)CC2)cc1	-11	/	/	/	/	/
CC(C)(C)C(=O)NCCCc1nc2ccccc2n1CCCOc1ccc(Cl)cc1	-84*	?	-9	-4	30%	?
COc1ccc(-c2cc(C(F)(F)F)nc(S(C)(=O)=O)n2)cc1	-105*	?	-15	-1	?	/
CCOc1ccc(-c2c(C(=O)N/N=C/c3ccc(C)s3)nnn2-c2nonc2N)cc1	/	-16%	-1	7	?	-23%
CCSc1nnc2nc3[nH]c4c(C)cccc4c3nn12	36	13%	62*	40*	3%	65%
CCOc1ccc(/C=N/OCC(=O)NC(c2ccccc2)c2ccccc2)cc1	-33	?	21	5	9.3µM*	7.4µM*
CCOc1ccc(Nc2cc(C)c3ccccc3n2)cc1	-20	-12%	94*	49*	?	-22%
CCOC(=O)c1c(NC(=O)Cn2nc([N+](=O)[O-])c(Br)c2C)sc2c1CCC(C)C2 (stereo unspecified)	27	?	-10	1	0.013µM*	-27%
COc1ccc(N2CCCC2=N)c(OC)c1	-11	5%	-6	7	0%	13%
CN(C[C@H](Cc1ccccc1)N(C[C@H](Cc1ccccc1)N(CC1(c2ccccc2)CC1)N=O)N=O)N=O	-30	?	-17	1	10µM*	?
CCC[C@@H]1C[C@@H](C(=O)N[C@H]([C@@H](C)O)[C@H]2O[C@H](SC)[C@H](O)[C@@H](O)C2O)N(C)C1 (stereo partly specified)	26	-2%	-2	-2	0.13µM*	0.042µM*
COC(=O)c1cccc(Nc2nc(-c3cccnc3)nc3ccccc23)c1	-9	7.1µM*	13	-2	?	?
CNC(=S)Nc1cccc(-c2cnc3ccccc3n2)c1	45	-8%	58*	26*	97%	81%
CC(=O)NC(c1ccc(Cl)cc1)c1ccc2cccnc2c1O (stereo unspecified)	-99*	4.5µM*	/	/	/	/
CCOC(=O)c1ccc(NC(=O)NC2CC3CCC(C2)N3)cc1 (stereo unspecified)	-27	18µM*	17	-2	i	-14%
CCCCNC(=O)c1ccc2c(=O)n(-c3ccccc3)c(=O)[nH]c2c1	-3	/	/	/	/	/
